Sampled rows, rich in hits. Any-hit rate of the full collection: about 3.3%.
CendR NRP1 mod – NRP-1/CendR interaction modulation; O14786; inhibition, % at 25 µM; AID 602438; actives 0.85% (n = 360,000); FAM-RPARPAR peptide binding to NRP-1, fluorescence polarization;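 active = inhibition or corrected inhibition above about 18%, plus a signal ratio from 0.5 to 1.5, limit read from the data, passing the limit was not always enough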
PHOSPHO1 inh – inhibitors of human PHOSPHO1 phosphatase; Q8TCT1; recombinant PHOSPHO1, absorbance phosphatase assay; inhibition, % at 13.3 µM; actives 1.1% (n = 290,000); AID 1565; in the data active = inhibition above about 60%
CTSL1 counter – counter-screen for PFM18AAP inhibitors: inhibitors of F. hepatica cathepsin L1; recombinant F. hepatica cathepsin L1, Z-Leu-Arg-MCA fluorescence; inhibition, % at 5.96 µM; actives 0.49% (n = 300,000);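 active = inhibition above the mean of all tested compounds plus 3 SD, set per screening campaign, cut at about 17% in these data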;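 note: 0% = plate median of test compound wells and 100% = 1 µM Z-Phe-Ala-diazomethylketone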
TPT1 inh – blocks Candida albicans tRNA 2'-phosphotransferase; recombinant caTPT1, FP RNA substrate dephosphorylation; inhibition, % at 5 µM; actives 0.81% (n = 300,000); AID 1962;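 active = inhibition above the mean of all tested compounds plus 3 SD, set per screening campaign, cut at about 24% in these data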;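 note: plate controls were DMSO alone for no effect and ferristatin control at 100 nM for full effect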
Rpn11 block – Rpn11 (human) deubiquitinase inhibition; O00487; human 26S proteasome, Ub4-pepOG fluorescence polarization; 20S core pre-blocked with epoxomicin; inhibition, % at 20 µM; actives 0.59% (n = 360,000); AID 588493;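 active = inhibition at 20 µM, scaled to each plate's controls, above about 33%, limit read from the data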
HNF4A DNA FP – change in binding of human HNF4 alpha to DNA; P41235; HNF4a-FITC DNA binding, fluorescence polarization, 1 h; activity change, % at 10 µM; actives 0.3% (n = 360,000); in the data active = activity change above about 30%, passing the limit was not always enough
The depositor's hits bear a star.

`CCOC(=O)C1(Cc2ccccc2Cl)CCN(C(=O)CN2CCOC2=O)CC1` gave CendR NRP1 mod 22.9*, PHOSPHO1 inh 26.9, CTSL1 counter -1.4, TPT1 inh -2.2, Rpn11 block 3.9 and HNF4A DNA FP -1.9.
`NC(=O)C1CCCN(C(=O)CCCNC(=O)c2ccc(Cl)cc2)C1` (centres undefined) gave CendR NRP1 mod 28.2*, PHOSPHO1 inh 37.0, CTSL1 counter 2.4, TPT1 inh -1.3, Rpn11 block 4.2 and HNF4A DNA FP 3.5.
CC(Sc1nnc(-c2ccncc2)n1-c1ccc(F)cc1)C(=O)NC1CC1 (centres undefined) was read as CendR NRP1 mod 11.4, Rpn11 block -1.8 and HNF4A DNA FP -1.7.
For Cc1cc([N+](=O)[O-])nn1CCCC(=O)N1CCN(c2ccc(F)cc2)CC1 the results were CendR NRP1 mod -9.9, PHOSPHO1 inh 3.0, CTSL1 counter 0.9, TPT1 inh -2.3, Rpn11 block -7.7 and HNF4A DNA FP -3.8.
Cc1oc2ccc(O)cc2c1C(=O)OC(C)C was read as CendR NRP1 mod 10.8, PHOSPHO1 inh -21.3, CTSL1 counter -1.1, TPT1 inh 2.9, Rpn11 block -3.1 and HNF4A DNA FP 2.9.
CC(C)(C)c1ccc(NC(=O)c2cc[n+]([O-])cc2)cc1 was read as CendR NRP1 mod 4.6, PHOSPHO1 inh 44.9, CTSL1 counter -4.5, TPT1 inh 3.6, Rpn11 block 1.6 and HNF4A DNA FP 0.8.
CCCCC(=O)NNC(=S)NC(=O)c1ccc([N+](=O)[O-])cc1 was read as CendR NRP1 mod 9.3, PHOSPHO1 inh 60.6*, CTSL1 counter 4.8, TPT1 inh 2.9, Rpn11 block -2.9 and HNF4A DNA FP -1.0.
CCOc1cc(C(=O)NC(=S)Nn2cnnc2)cc(OCC)c1OCC was read as CendR NRP1 mod 8.7, PHOSPHO1 inh 24.1, CTSL1 counter 0.6, TPT1 inh -2.3, Rpn11 block -1.3 and HNF4A DNA FP -0.5.
`C/C(=N\NC(=S)NCCc1ccccc1)c1cccs1` gave CendR NRP1 mod 27.6*, PHOSPHO1 inh -12.9, CTSL1 counter -2.0, TPT1 inh 0.6, Rpn11 block -61.9 and HNF4A DNA FP -34.7.
O=C(Nc1c2c(nn1-c1cccc(Cl)c1)CS(=O)(=O)C2)c1ccc2c(c1)OCO2 was read as CendR NRP1 mod 2.5, PHOSPHO1 inh 2.1, CTSL1 counter -3.7, TPT1 inh 1.0, Rpn11 block -4.5 and HNF4A DNA FP 0.7.
For COC(=O)c1ccc(S(=O)(=O)NNC(=O)c2ccc(S(=O)(=O)N3CCCCC3)cc2)cc1 the results were CendR NRP1 mod 2.3, PHOSPHO1 inh 5.6, CTSL1 counter 0.0, TPT1 inh 2.9, Rpn11 block -1.2 and HNF4A DNA FP -2.6.
Screening CCOC(=O)c1c(-c2ccco2)csc1N returned CendR NRP1 mod -7.1, PHOSPHO1 inh 79.7*, CTSL1 counter 2.4, TPT1 inh 0.5, Rpn11 block 8.4 and HNF4A DNA FP 3.9.
`NC(=O)c1ccc[n+](CC(=O)c2ccc(Br)cc2)c1` gave CendR NRP1 mod 2.5, PHOSPHO1 inh 0.1, CTSL1 counter 5.9, TPT1 inh 0.6, Rpn11 block 0.9 and HNF4A DNA FP 0.2.
Cc1cc2ccccc2c(=O)n1CC(=O)NCc1ccco1 was read as CendR NRP1 mod -1.6, PHOSPHO1 inh 7.2, CTSL1 counter 0.1, TPT1 inh -2.9, Rpn11 block -1.9 and HNF4A DNA FP -3.5.
Screening Cc1cc2[nH]c(=O)c(=O)[nH]c2cc1S(=O)(=O)NC1CCCCC1C (centres undefined) returned CendR NRP1 mod -14.5, PHOSPHO1 inh 7.0, CTSL1 counter 1.7, TPT1 inh -3.1, Rpn11 block 9.9 and HNF4A DNA FP 0.7.
`CC(C)/C=C/C(=O)N1CCC(N2CCC(C(=O)NCc3ccccn3)CC2)CC1` gave CendR NRP1 mod 10.6, PHOSPHO1 inh 70.1*, CTSL1 counter 8.4, TPT1 inh -12.8, Rpn11 block -12.7 and HNF4A DNA FP 1.9.
CCn1cc(C(=O)N2CCCC(N3CCN(c4ccccc4C)CC3)C2)cn1 (centres undefined) was read as CendR NRP1 mod -2.0, PHOSPHO1 inh 26.3, CTSL1 counter 3.4, TPT1 inh -0.6, Rpn11 block 0.5 and HNF4A DNA FP -3.7.
For S=c1[nH]nc(-c2cc(-c3ccccc3)n[nH]2)n1/N=C/c1ccc(Cl)cc1 the results were CendR NRP1 mod -34.1, PHOSPHO1 inh -39.9, CTSL1 counter 8.6, TPT1 inh -0.7, Rpn11 block 3.8 and HNF4A DNA FP -3.0.
CC(C)(C)OC(=O)N1CCN(C(=O)c2[nH]cnc2C(=O)N[C@@H](Cc2ccccc2)C(=O)OCc2ccccc2)CC1 was read as CendR NRP1 mod 5.3, PHOSPHO1 inh 4.0, CTSL1 counter 3.5, TPT1 inh -3.8, Rpn11 block -4.6 and HNF4A DNA FP -9.8.
For CCOC(=O)C(C(=O)Nc1cccc(C)n1)C1CCCCC1 (centres undefined) the results were CendR NRP1 mod -5.5, PHOSPHO1 inh -5.4, CTSL1 counter -7.6, TPT1 inh 0.6, Rpn11 block 10.5 and HNF4A DNA FP -1.1.
O=C(OCCCOC(=O)c1cc[n+]([O-])cc1)c1cc[n+]([O-])cc1 was read as CendR NRP1 mod 9.1, PHOSPHO1 inh 61.6*, CTSL1 counter -0.1, TPT1 inh -2.7, Rpn11 block -1.3 and HNF4A DNA FP -0.1.
`CN1CCC(NC(=O)NC2CCCCC2)CC1` gave CendR NRP1 mod 6.6, PHOSPHO1 inh 27.7, CTSL1 counter -0.3, TPT1 inh -4.2, Rpn11 block -1.6 and HNF4A DNA FP -1.7.
For CC(Nc1c([N+](=O)[O-])c(=O)oc2ccccc12)c1ccccc1 (centres undefined) the results were CendR NRP1 mod -6.5, PHOSPHO1 inh 61.1*, CTSL1 counter 0.0, TPT1 inh 6.1, Rpn11 block -9.4 and HNF4A DNA FP 2.8.
For COc1cccc(-c2nc(=S)c3c(o2)CCCC3)c1 the results were CendR NRP1 mod -18.8, PHOSPHO1 inh 61.0*, CTSL1 counter -7.1, TPT1 inh 1.7, Rpn11 block 3.6 and HNF4A DNA FP -22.9.
For CC(C)(C)NC(=O)C(c1ccc(C(F)(F)F)cc1)n1c(=O)c(-c2ccco2)nc2ccccc21 (centres undefined) the results were CendR NRP1 mod -29.5 and HNF4A DNA FP 42.4*.
For Cc1ccc(NC(=O)Cn2nc(C)c(S(=O)(=O)N(C)C)c2C)cc1 the results were CendR NRP1 mod 2.8, PHOSPHO1 inh 5.6, CTSL1 counter -1.7, TPT1 inh -2.0, Rpn11 block -2.6 and HNF4A DNA FP -0.2.
Screening c1ccc(Nc2nc(CSc3ncn[nH]3)cs2)cc1 returned CendR NRP1 mod -20.5, PHOSPHO1 inh -4.0, CTSL1 counter 35.0*, TPT1 inh -1.0, Rpn11 block 19.6 and HNF4A DNA FP 6.3.
Screening C=CCNC(=O)C1CC(=O)N(c2ccc(OCC(=O)NCc3ccccc3)cc2)C1 (centres undefined) returned CendR NRP1 mod 26.5*, PHOSPHO1 inh 3.7, CTSL1 counter -0.4, TPT1 inh 1.3, Rpn11 block 0.4 and HNF4A DNA FP 3.4.
Screening Cc1c(C#N)c(O)[nH]c(=O)c1N=Nc1ccc(Cl)c(C(=O)O)c1 returned CendR NRP1 mod -3.6, PHOSPHO1 inh 32.6, CTSL1 counter -5.3, TPT1 inh 7.5, Rpn11 block 9.8 and HNF4A DNA FP 4.6.
